Structures are written as SMILES. The campaign covered roughly 39,000 compounds. About 500 (1.3%) were called active. For the sample, actives were picked, then their nearest neighbours and some compounds at random.

We go through 84 compounds from the antibiotic and cytotoxicity screens of Wong et al. (2023).

The assay relates to S. aureus RN4220. In words: growth inhibition call (relative growth <= 0.2). Conditions: 50 µM.
`Cc1noc(C)c1S(=O)(=O)Nc1ccc2c(c1)C(=O)N([C@H](C)CO)C[C@H](C)[C@H](CN(C)S(=O)(=O)c1ccc(F)cc1)O2`: the growth inhibition call was “inactive”.
Under `COc1ccc(COC[C@]23N=C4SCc5ccccc5CN4[C@H](c4ccccc4O2)[C@H]3COC(=O)NCCCCCC(=O)NO)cc1` stands “inactive”; under `Cc1cc(C(=O)Nc2cccc3c2O[C@H](CN(C)C(=O)NC(C)C)[C@@H](C)CN([C@H](C)CO)C3=O)n(C)n1`, “inactive”.
Then `CO/N=C(\C(=O)N[C@@H]1C(=O)N2C(C(=O)O)=C(C)CS[C@H]12)c1csc(N)n1`, with “active”; and `C[C@@H]1[C@@H](c2ccccc2)OC(=O)[C@@H]2[C@H]3C(=O)N([C@@H](C)CO)[C@@H]4C(=O)N(Cc5ccccc5)CC=C[C@]34O[C@@H]2/C=C/CCC(=O)N1C`, with “inactive”.
Turning to `COC1(NC(=O)Cc2cccs2)C(=O)N2C(C(=O)[O-])=C(COC(N)=O)CSC21.[Na+]` (centres undefined), the growth inhibition call is “active”.
For `NCCCCCNC(=O)[C@@H]1C[C@@H]2C(=O)N[C@@H](CCCCN)C(=O)N2[C@@H]1c1cccc(OCCO)c1`, the growth inhibition call is “inactive”.
`C[C@@H]1CN([C@H](C)CO)C(=O)c2cccc(NC(=O)Nc3ccc(F)cc3)c2O[C@H]1CN(C)C(=O)Nc1ccc(C(F)(F)F)cc1`: the growth inhibition call is “inactive”.
Under `Cc1noc(C)c1NC(=O)Nc1ccc2c(c1)C(=O)N([C@H](C)CO)C[C@H](C)[C@@H](CN(C)C(=O)Nc1ccc(C(F)(F)F)cc1)O2` stands “inactive”; under `C[C@@H]1CCCCO[C@@H](CN(C)C(=O)Nc2ccc(F)cc2)[C@H](C)CN([C@@H](C)CO)C(=O)c2cc(NC(=O)CCC(F)(F)F)ccc2O1`, “inactive”.
Take `CC(C)CC#Cc1ccc2c(c1)O[C@@H](CN(C)C(=O)c1ccccn1)[C@H](C)CN([C@@H](C)CO)S2(=O)=O`: the growth inhibition call is “inactive”.
Consider `C[C@H]1CN([C@@H](C)CO)C(=O)c2cc(NC(=O)Nc3ccc(C(F)(F)F)cc3)ccc2O[C@@H]1CN(C)C(=O)Nc1ccc2c(c1)OCO2`, for which the growth inhibition call is “inactive”.
Then `CC1(C)[C@@H](OC(=O)CCC(=O)O)CC[C@]2(C)[C@H]3C(=O)C=C4[C@@H]5C[C@@](C)(C(=O)O)CC[C@]5(C)CC[C@@]4(C)[C@]3(C)CC[C@@H]12`, with “inactive”.
Under `CC1(C)SC2C(N3C(=O)C(c4ccccc4)NC3(C)C)C(=O)N2C1C(=O)[O-].[K+]` (centres undefined) stands “active”; under `CCn1cc(C(=O)O)c(=O)c2cnc(N3CCCC3)nc21`, “inactive”.
Under `Cc1noc(C)c1NC(=O)Nc1ccc2c(c1)C(=O)N([C@H](C)CO)C[C@@H](C)[C@H](CN(C)C(=O)Nc1ccc(C(F)(F)F)cc1)O2` stands “inactive”; under `CCn1c(Cl)nc2c1c(=O)n(C)c(=O)n2C`, “inactive”.
In the case of `O=C(C[C@@H]1CC[C@H]2[C@@H](COC[C@@H](O)CN2C(=O)Nc2ccc(Cl)c(Cl)c2)O1)NCc1ccncc1`, the growth inhibition call was “active”.
Under `CNC[C@H]1Oc2ccc(NS(=O)(=O)c3cn(C)cn3)cc2CC(=O)N([C@H](C)CO)C[C@@H]1C` stands “inactive”; under `CC(=O)O`, “inactive”; under `COCC(=O)Nc1ccc2c(c1)C(=O)N(C)C[C@@H](OC)[C@H](C)CN(Cc1ccccc1OC)[C@@H](C)CO2`, “inactive”.
Then `C[C@H]1CN([C@@H](C)CO)C(=O)CCCn2nncc2CO[C@@H]1CN(C)C(=O)Nc1cccc(C(F)(F)F)c1`, with “inactive”; and `CO[C@H](CN(C)C(=O)Nc1ccc(C(F)(F)F)cc1)[C@@H](C)CN(Cc1ccccc1Cl)[C@H](C)CO`, with “inactive”.
`c1ccc2c(-c3ccncc3)c[nH]c2c1`: the growth inhibition call is “inactive”.
Under `Cc1noc(C)c1NC(=O)N(C)C[C@@H]1Oc2ccc(NS(=O)(=O)c3cn(C)cn3)cc2CC(=O)N([C@H](C)CO)C[C@H]1C` stands “inactive”; under `C[C@@H]1CN([C@H](C)CO)C(=O)c2cccc(NS(=O)(=O)c3ccccc3)c2O[C@@H]1CN(C)Cc1ccncc1`, “inactive”; under `CO[C@@H](CN(C)S(=O)(=O)c1cn(C)cn1)[C@@H](C)CN(C(=O)Nc1ccc(C(F)(F)F)cc1)[C@@H](C)CO`, “active”.
Then `CC(C)c1cc(=O)n2nc(N)nc2[nH]1`, with “inactive”.
Then `C[C@@H]1CCCCO[C@H](CN(C)C(=O)CCC(F)(F)F)[C@@H](C)CN([C@@H](C)CO)C(=O)c2cc(NS(=O)(=O)c3ccc(F)cc3)ccc2O1`, with “inactive”; and `O=C(C[C@@H]1CC[C@@H]2[C@H](COC[C@H](O)CN2C(=O)Nc2cccc(Cl)c2)O1)NCc1ccccc1F`, with “inactive”; and `CN([NH2+][O-])c1ccc(O)c(O)c1`, with “inactive”.
As to `CCCC#Cc1cnc2c(c1)C(=O)N([C@@H](C)CO)C[C@H](C)[C@@H](CN(C)C(=O)c1ccc3c(c1)OCO3)O2`, the growth inhibition call is “inactive”.
As to `CC(=O)N1c2ccccc2C2=NNC(=S)N[C@]21O`, the growth inhibition call is “inactive”.
Under `COc1ccc(S(=O)(=O)N(C)C[C@H]2OCCCC[C@H](C)Oc3ccc(NS(C)(=O)=O)cc3C(=O)N([C@H](C)CO)C[C@H]2C)cc1` stands “inactive”; under `C[C@@H]1CN([C@H](C)CO)C(=O)Cc2cc(NC(=O)Nc3ccc(C(F)(F)F)cc3)ccc2O[C@@H]1CN(C)C(=O)Nc1cccc2ccccc12`, “inactive”.
As to `Cc1noc(C)c1S(=O)(=O)Nc1ccc2c(c1)C(=O)N([C@@H](C)CO)C[C@H](C)[C@H](CN(C)Cc1ccccc1)OCCCC[C@@H](C)O2`, the growth inhibition call is “inactive”.
Then `COc1ccc(NC(=O)Nc2cccc3c2O[C@H](CN(C)S(=O)(=O)c2cn(C)cn2)[C@@H](C)CN([C@H](C)CO)C3=O)cc1`, with “inactive”.
On to `Cc1ccc(S(=O)(=O)N2C[C@@H](O)COC[C@H]3O[C@@H](CC(=O)NCCN4CCCCC4)CC[C@@H]32)cc1`, for which the growth inhibition call is “inactive”.
Then `C[C@@H]1CN([C@H](C)CO)S(=O)(=O)c2ccc(-c3cccc(C(=O)N(C)C)c3)cc2O[C@H]1CN(C)C(=O)Cc1ccccn1`, with “inactive”; and `O=C(C[C@H]1CC[C@@H]2[C@H](COC[C@@H](O)CN2C(=O)Nc2cc(Cl)cc(Cl)c2)O1)N1CCOCC1`, with “inactive”.
Then `Cc1cc(C(=O)O)n[nH]1`, with “inactive”.
For the compound `O=C1NCCN1c1cccnc1`, the growth inhibition call is “inactive”.
Regarding `C[C@@H]1CN([C@@H](C)CO)C(=O)c2cc(NC(=O)c3ccccc3)ccc2O[C@@H](C)CCCCO[C@@H]1CN(C)Cc1ccc(C(F)(F)F)cc1`, the growth inhibition call was “inactive”.
Take `O=C(C[C@@H]1CC[C@H]2[C@@H](COC[C@H](O)CN2Cc2cc(F)ccc2F)O1)N[C@@H]1CCN(Cc2ccccc2)C1`: the growth inhibition call was “inactive”.
`C[C@H](CO)N1C[C@H](C)[C@H](CN(C)C(=O)Nc2ccc(C(F)(F)F)cc2)Oc2c(NC(=O)Nc3ccc4c(c3)OCO4)cccc2C1=O`: the growth inhibition call was “inactive”.
Under `COc1cccc(-c2ccc3c(c2)O[C@H](CN(C)C(=O)C2CC2)[C@@H](C)CN([C@@H](C)CO)S3(=O)=O)c1` stands “inactive”.
Then `Cc1ccccc1[C@@H](c1ncccc1C)N(C)C(=O)C1CCN(CCOc2ccc3ccccc3c2)CC1`, with “inactive”; and `O=C(C[C@@H]1CC[C@H]2NC[C@H](O)COC[C@@H]2O1)NCCN1CCCCC1`, with “inactive”.
For the compound `CC1(C)SC2C(NC(=O)C(C(=O)[O-])c3ccccc3)C(=O)N2C1C(=O)[O-].[Na+].[Na+]` (centres undefined), the growth inhibition call was “active”.
In the case of `C[C@@H]1CN([C@@H](C)CO)C(=O)CCCn2nncc2CO[C@H]1CN(C)C(=O)Nc1ccc(C(F)(F)F)cc1`, the growth inhibition call was “inactive”.
Then `C[C@H](CO)N1C[C@H](C)[C@H](CN(C)S(C)(=O)=O)Oc2ncc(C#CCN(C)C)cc2C1=O`, with “inactive”.
With `Cc1oc(=O)oc1CN1CCN(c2cc3c(cc2F)c(=O)c(C(=O)O)c2n3C(C)S2)CC1` (centres undefined), the growth inhibition call is “active”.
Take `CO[C@@H](CN(C)S(=O)(=O)c1cn(C)cn1)[C@H](C)CN(C(=O)Nc1ccc(C(F)(F)F)cc1)[C@@H](C)CO`: the growth inhibition call was “active”.
Under `C[C@@H]1CCCCO[C@@H](CN(C)Cc2ccncc2)[C@H](C)CN([C@H](C)CO)C(=O)c2cc(NC(=O)NC3CCCCC3)ccc2O1` stands “inactive”; under `C[C@@H]1CN([C@@H](C)CO)C(=O)Cc2cc(NC(=O)NC3CCCCC3)ccc2O[C@H]1CN(C)C(=O)Nc1ccc(C(F)(F)F)cc1`, “inactive”.
Under `NCCNc1cccc2ccccc12` stands “inactive”.
Under `CC(C)NC(=O)Nc1cccc2c1O[C@@H](CN(C)S(=O)(=O)c1ccc(F)cc1)[C@H](C)CN([C@@H](C)CO)C2=O` stands “inactive”; under `Cn1cnc(CCNC(=O)C[C@@H]2CC[C@H]3[C@@H](COC[C@@H](O)CN3C(=O)Nc3ccc(Cl)cc3)O2)c1`, “inactive”; under `CCC[C@H]1CN(S(=O)(=O)c2c(C)cc(C)c3nonc23)C[C@@H]1N`, “inactive”.
As for `Cc1noc(C)c1S(=O)(=O)Nc1ccc2c(c1)C(=O)N([C@H](C)CO)C[C@H](C)[C@H](CN(C)Cc1ccccc1)OCCCC[C@@H](C)O2`, the growth inhibition call was “inactive”.
Under `C=C(NC(=O)C(=C)NC(=O)c1csc(C2=N[C@@H]3c4csc(n4)[C@@H]4NC(=O)c5csc(n5)[C@H](C(C)(O)[C@@H](C)O)NC(=O)[C@H]5CSC(=N5)/C(=C/C)NC(=O)[C@H]([C@@H](C)O)NC(=O)c5csc(n5)[C@]3(CC2)NC(=O)[C@@H](C)NC(=O)C(=C)NC(=O)[C@@H](C)NC(=O)[C@@H]([C@H](C)CC)N[C@H]2C=Cc3c([C@@H](C)O)cc(nc3[C@@H]2O)C(=O)O[C@H]4C)n1)C(N)=O` (some centres undefined) stands “inactive”; under `CCC1OC(=O)C(C)C(OC2CC(C)(OC)C(O)C(C)O2)C(C)C(OC2OC(C)CC(N(C)C)C2O)C(C)(OC)CC(C)C(=O)C(C)C(O)C1(C)O` (centres undefined), “active”; under `O=C(Nc1cc(Cl)ccc1Cl)c1cc(Cl)ccc1NS(=O)(=O)c1ccc(Cl)c([N+](=O)[O-])c1`, “active”.
Under `C[C@@H]1CN([C@H](C)CO)C(=O)c2cccc(NC(=O)Nc3ccc(F)cc3)c2O[C@@H]1CN(C)C(=O)Nc1ccc(C(F)(F)F)cc1` stands “inactive”.
Under `COCCC(=O)N1CCC2(CC1)COC2` stands “inactive”; under `C[C@H]1CNC(=CC(=O)c2ccccc2)C(=O)N1`, “inactive”.
For `Cc1noc(C)c1NC(=O)Nc1ccc2c(c1)C(=O)N([C@H](C)CO)C[C@@H](C)[C@H](CN(C)S(=O)(=O)c1ccccc1)OCCCC[C@H](C)O2`, the growth inhibition call was “inactive”.
With `Cc1ccc(S(=O)(=O)Nc2ccc3c(c2)C(=O)N([C@@H](C)CO)C[C@H](C)[C@@H](CN(C)C(=O)Nc2ccc(C(F)(F)F)cc2)OCCCC[C@H](C)O3)cc1`, the growth inhibition call is “inactive”.
Under `C[C@@H]1CN([C@@H](C)CO)C(=O)Cc2cc(NC(=O)Nc3ccc(F)cc3)ccc2O[C@@H]1CN(C)Cc1ccc(C(=O)Nc2ccccc2N)cc1` stands “inactive”; under `COc1ccc(NC(=O)Nc2ccc3c(c2)C(=O)N([C@H](C)CO)C[C@H](C)[C@@H](CN(C)C(=O)Nc2ccccc2)OCCCC[C@@H](C)O3)cc1`, “inactive”.
Then `Nc1ccc(O)cc1`, with “inactive”; and `CCn1cc(C(=O)O)c(=O)c2cc(F)c(N3CCNCC3)cc21`, with “active”; and `COCC#Cc1ccc2c(c1)O[C@@H](CN(C)S(=O)(=O)c1ccc(OC)cc1)[C@@H](C)CN([C@H](C)CO)S2(=O)=O`, with “inactive”.
Take `C[C@H]1CN([C@@H](C)CO)C(=O)c2cccc(NS(=O)(=O)c3cn(C)cn3)c2O[C@H]1CN(C)S(=O)(=O)c1cn(C)cn1`: the growth inhibition call was “inactive”.
As to `COc1ccc(S(=O)(=O)Nc2ccc3c(c2)CC(=O)N([C@H](C)CO)C[C@H](C)[C@H](CN(C)Cc2ccc(Cl)c(Cl)c2)O3)cc1`, the growth inhibition call was “inactive”.
Under `C[C@@H]1CN([C@H](C)CO)C(=O)c2cc(NC(=O)Nc3ccc(C(F)(F)F)cc3)ccc2O[C@@H]1CN(C)CC1CCCCC1` stands “inactive”; under `COc1ccccc1S(=O)(=O)N(C)C[C@@H]1OCc2cnnn2CCCC(=O)N([C@H](C)CO)C[C@@H]1C`, “inactive”; under `C[C@H](CO)N1C[C@H](C)[C@@H](CN(C)C(=O)Nc2cccc3ccccc23)Oc2ccc(NC(=O)Cn3cnnn3)cc2CC1=O`, “inactive”.
Under `Cc1noc(C)c1NC(=O)Nc1ccc2c(c1)C(=O)N([C@H](C)CO)C[C@H](C)[C@H](CN(C)C(=O)Nc1ccc(C(F)(F)F)cc1)O2` stands “active”; under `C[C@H]1CCCCO[C@H](CN(C)C(=O)CCC(F)(F)F)[C@@H](C)CN([C@@H](C)CO)C(=O)c2cc(NC(=O)Cc3ccccc3)ccc2O1`, “inactive”.
As to `CC(C)NC(=O)Nc1ccc2c(c1)C(=O)N([C@H](C)CO)C[C@@H](C)[C@@H](CN(C)C(=O)Nc1ccc(C(F)(F)F)cc1)OCCCC[C@@H](C)O2`, the growth inhibition call was “inactive”.
Under `O=C(Nc1cc(C(F)(F)F)cc(C(F)(F)F)c1)Nc1c(Br)cc(Br)cc1-c1nn[nH]n1` stands “active”.
Consider `O=C(CCc1cn(CC(=O)N2CCC3(CC2)C(=O)NCN3c2ccccc2)nn1)NO`, for which the growth inhibition call was “active”.
Then `C[C@@H]1CCCCO[C@@H](CN(C)CC2CCCCC2)[C@@H](C)CN([C@@H](C)CO)C(=O)c2cc(NC(=O)C3CCCCC3)ccc2O1`, with “inactive”.
